Experimental data published in PubChem BioAssay AID651956 (Broad Institute, 2012).
Entries with a potency or affinity are not part of this list. Records with an inconclusive call do not appear. Active and inactive are the calls of the source.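 Rule for the calls: active = in every test run, a fitted half-maximal concentration for signal decrease at or below twice the highest tested concentration; inconclusive = runs disagree, flat 30 to 70% decrease, or poor fit; inactive = the rest.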

Test: miR-122 activators in hepatoma reporter cells, dose response, cell-based, Huh7 psiCHECK-miR122, Renilla luciferase, cherry-picked (AID 651956);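 note: Renilla luciferase from a miR-122 sensor reporter so lower signal means miR-122 activation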
Conditions: 48 h; series mostly up to 35 µM

outcome, inactive:
CN1C(=O)c2cc(NC(=O)Cc3ccccc3)ccc2OC[C@@H]2O[C@@H](CC(=O)O)CC[C@H]21
COCC(=O)Nc1ccc2c(c1)C(=O)N(C)[C@@H]1CC[C@H](CC(=O)NCc3ccccc3F)O[C@H]1CO2
C/C=C/c1ccc([C@H]2[C@@H](CO)N(Cc3ccccn3)[C@H]2CNC(C)=O)cc1
COc1ccc(NS(=O)(=O)c2ccc(NC(=O)C(C)(C(F)(F)F)C(F)(F)F)cc2)nn1
CCCNC(=O)C[C@@H]1CC[C@@H]2[C@H](COc3ccc(NC(=O)c4cc(F)cc(F)c4)cc3C(=O)N2C)O1
O=C(C1CCOCC1)N1C[C@H]2[C@@H](c3ccccc31)[C@@H](CO)N2Cc1ccccc1
CC(C)Oc1ccc(C(CCN)C2CCCCC2)cc1 (centres undefined)
Cc1ccccc1NC(=O)Nc1ccc2c(c1)C(=O)N(C)[C@H]1CC[C@@H](CC(=O)O)O[C@H]1CO2
CN(C[C@H]1N[C@@H](CO)[C@H]1c1ccc(-c2ccccc2)cc1)C(=O)C1CCC1
CC(=O)Oc1ccc2c(c1)C(=O)c1ccccc1CO2
CN1C(=O)c2cc(NC(=O)c3cccs3)ccc2OC[C@@H]2O[C@H](CC(=O)NCCN3CCCCC3)CC[C@H]21
COc1ccc(CNCCC(c2ccc(OC)cc2)c2ccccc2OC)cc1 (centres undefined)
O=c1c2cc(N3CCOCC3)ccc2[nH]c(=S)n1CCCN1CCCC1
O=C(Cn1c(=O)c2ccccc2n(CC(=O)N2CCCCC2)c1=O)N1CCCCC1
O=C(C1CC1)N(CCN(C(=O)C1CC1)c1ccccc1)c1ccccc1
O=C(Nc1ccc(F)cc1)N1C[C@H]2[C@@H](c3ccccc31)[C@H](CO)N2C(=O)c1ccncc1
CC(C)NC(=O)N1[C@H](CO)[C@@H](c2ccccc2)[C@@H]1CN(C)C(=O)c1cccnc1
COCC(=O)N(C)C[C@H]1Oc2cc(-c3ccccc3F)ccc2S(=O)(=O)N([C@@H](C)CO)C[C@@H]1C
COCC(=O)Nc1ccc2c(c1)C(=O)N(C)[C@@H]1CC[C@@H](CC(=O)NCCCN(C)C)O[C@@H]1CO2
CN1C(=O)c2cc(NC(=O)c3cccc(F)c3)ccc2OC[C@@H]2O[C@@H](CC(=O)Nc3ccccc3)CC[C@@H]21
Cn1c(-c2ccc(N)cc2)nc2ccccc21
CCC(=O)Nc1ccc2c(c1)C(=O)N(C)[C@@H]1CC[C@H](CC(=O)NCCN3CCCCC3)O[C@H]1CO2
CN1C(=O)c2cc(NC(=O)Nc3ccc(Cl)cc3)ccc2OC[C@@H]2O[C@@H](CC(=O)NCCN3CCCCC3)CC[C@H]21
O=C(NC[C@H]1[C@H](c2ccccc2)[C@@H](CO)N1Cc1ccccn1)C1CC1
CN1C(=O)c2cc(NC(=O)c3cccc(F)c3)ccc2OC[C@H]2O[C@H](CC(=O)N3CCc4ccccc4C3)CC[C@H]21
CCn1nnnc1SCC(=O)Nc1nnc(C(C)C)s1
CCOC(=O)C1CCN(C(c2cccnc2)c2c(NC(=O)c3ccco3)sc(C)c2C)CC1 (centres undefined)
COCC(=O)N(C[C@@H]1N[C@H](CO)[C@H]1c1ccc(-c2cccnc2)cc1)C(C)C
CN(C)CCNc1nc2sc3c(c2c(=O)n1CCc1ccccc1)CCCCC3
O=CN1CCN(C(=O)c2ccccc2F)CC1
COCC(=O)Nc1ccc2c(c1)C(=O)N(C)[C@H]1CC[C@@H](CC(=O)NC3CCCC3)O[C@H]1CO2
CNC(=O)C[C@H]1CC[C@@H]2[C@H](COc3ccc(NC(=O)C(C)C)cc3C(=O)N2C)O1
CN1C(=O)c2cc(NC(=O)Cc3ccccc3)ccc2OC[C@H]2O[C@@H](CC(=O)NC3CCC3)CC[C@@H]21
CCCNC(=O)C[C@H]1CC[C@@H]2[C@H](COc3ccc(NC(=O)c4cccs4)cc3C(=O)N2C)O1
CCCNC(=O)Nc1ccc2c(c1)OC[C@H](C)N(CCC)C[C@H](C)[C@H](OC)CN(C)C2=O
OC[C@H]1[C@@H](c2ccccc2)[C@H](CNCC2CCC2)N1CC1CC1
CNC(=O)C[C@H]1CC[C@@H]2[C@H](COc3ccc(NC(=O)Nc4cccc(F)c4)cc3C(=O)N2C)O1
CO[C@H]1CN(C)C(=O)c2cc(NC(C)=O)ccc2OC[C@@H](C)N(C(=O)c2ccccn2)C[C@H]1C
CNC(=O)c1nc(C)n(-c2cc(Cl)cc(Cl)c2)n1
